Screening data as filed in PubChem BioAssay.
The sample as a whole holds a higher share of hits than the screen did.
Lassa entry inh – qHTS for Inhibitors of binding or entry into cells for Lassa Virus | Lassa virus pseudotype entry inhibition, cell reporter | Potency, µM (highest dose often 37.9 µM), for the others: at the highest dose activity change, negative = inhibition, usual class: inhibitors | actives 1.2% (n = 300,000); calls by dose curve; tested in HEK293 cells; further: potency means the concentration at half of the fitted maximal effect; on the % scale 0 is the no-effect control and ±100 the full control effect; nearly all actives have a fitted effect of over 50% in size
Cycloheximide cs – Cycloheximide Counterscreen for Small Molecule Inhibitors of Shiga Toxin; cell reporter, cycloheximide protein synthesis inhibition counterscreen; max response, %; actives 12% (n = 300,000); AID 2314, 2010; in the data active means max response mostly above about 13%, no sharp cut-off; inactive means mostly below about 14%; further: read at 38.3 µM for the half of the compounds with a filed dose; 0% is about no effect
Shiga inhibitor – A qHTS for Small Molecule Inhibitors of Shiga Toxin; actives 9.2% (n = 290,000); inhibition, % at 38.7 µM; Vero cells, Shiga toxin protein synthesis inhibition reporter; in the data active means inhibition mostly above about 28%, no sharp cut-off; inactive means mostly below about 43%; further: 0% is about no effect
Marburg entry inh – qHTS for inhibitors of binding or entry into cells for Marburg Virus; actives 1.8% (n = 300,000); AID 540276, 2011; Marburg virus pseudotyped entry inhibition, cell reporter; Potency, µM (top dose mostly 37.8 µM), for the others: at the highest dose activity change, negative = inhibition, most hits filed as inhibitors; calls by dose curve; tested in HEK293 cells; further: potency means the concentration at half of the fitted maximal effect; on the % scale 0 is the no-effect control and ±100 the full control effect
AMA1 RON2 block – qHTS for Inhibitors of AMA1-RON; Towards Development of Antimalarial Drug Lead: Primary Screen; Plasmodium falciparum AMA1 (3D7) - RON2 peptide interaction; AlphaScreen AMA1-biotinylated RON2 peptide binding; Potency, µM (top dose mostly 58.2 µM), for inactives: at the highest dose activity change, negative = inhibition, actives largely listed as inhibitors; actives 0.2% (n = 360,000); active means well fitted inhibition curve with a large enough effect; inconclusive means small, poorly fitted or top-dose-only effect; inactive means no such curve, though single readings can be large or run the other way;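 further: potency means the concentration at half of the fitted maximal effect; 0% = vehicle wells and -100% = peptide control; nearly all actives have a fitted effect of over 45% in size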
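AMA1 (3D7) with his tag at 25 nM final met compounds first, then biotinylated RON2 peptide at 25 nM; detection used donor plus acceptor beads, 10 µg/mL apiece, read by AlphaScreen after 30 min at room temperature.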
Active calls of the source: *; ? = inconclusive; · = not tested or not shown; + = active, no number; [ ] = remark or other dose.

SMILES | Lassa entry inh | Cycloheximide cs | Shiga inhibitor | Marburg entry inh | AMA1 RON2 block
CC1=C(C(=O)Nc2ccccc2)C(c2ccccc2[N+](=O)[O-])NC(=O)N1 (stereo unspecified) | · | 17* | 37 | · | 0%
c1ccc(-c2cc3ccccc3[nH]2)cc1 | · | 33* | 37* | · | -15%
NC(=O)c1ccsc1N | · | -7 | -6 | · | ·
COc1ccc2nc(NCCCO)[nH]c2c1 | 8% | -2 | 4 | 17% | -1%
CCCCN1c2ccccc2N(CCCO)c2cc(C)nnc21 | -34% | 14* | 23 | ? | -7%
Nc1c(-c2ccccc2)cnn1-c1cccc(Cl)c1 | ? | 51* | 82* | ? | 11%
COc1ccc(-n2c(C)cc(/C=N/Nc3nnc(C)n3N)c2C)cc1 | -17% | 19* | 33 | ? | -9%
O=C(c1cccs1)N1N=C(c2ccccc2)CC1c1ccccc1O (stereo unspecified) | 30%[46.1 µM] | -1 | 3 | ? | 1%
O=C(Nc1sc2c(c1C(=O)O)CCCCC2)c1cccnc1 | · | 8 | -1 | · | 0%
Cc1ccccc1Cn1cnc2c(oc3ccccc32)c1=O | -4% | 14 | 41 | 7%[46.1 µM] | -23%
O=C(NCCCCNC(=O)c1ccccc1F)c1ccccc1F | 8%[46.1 µM] | -4 | -4 | ? | -11%
O=C(N/N=C/C=C/c1ccco1)c1ccccc1Cl | -24%[46.1 µM] | 18 | 42 | ? | 53%
CC(C)c1ccc(OCC(=O)NC2=NCCS2)cc1 | ? | 69* | 98* | 25% | 0%
Cc1cccc(C(=O)Nc2ccc(-c3nc4ccccc4s3)cc2Cl)c1 | -1%[46.1 µM] | · | · | · | ·
CCOC(=O)c1c(C)[nH]c(C(=O)OCc2ccc(F)cc2)c1C | ? | 50* | 72* | ? | -4%
COc1ccc(NC(=O)N2CCCc3ccccc32)cc1OC | · | 16* | 55 | · | -13%
Cc1cccc(-n2nnc(C(=O)N3CCc4ccccc4C3)c2N)c1 | 22% | 29* | 55* | 4% | 5%
O=C(Nc1cccc(S(=O)(=O)N2CCCC2)c1)c1cccc(S(=O)(=O)N2CCOCC2)c1 | · | · | · | · | -4%
CCc1cc(C(=O)COc2ccc(F)cc2)c(O)cc1O | 1% | 20* | 40* | ? | -1%
CCCSc1ncc(Cl)c(C(=O)Nc2c(C(=O)c3ccc(F)cc3)oc3ccccc23)n1 | 11%[46.1 µM] | · | · | -2%[46.1 µM] | ·
COc1cc(NC(=O)COc2cc(O)c3c(c2)OC(C)(C)CC3=O)cc(OC)c1 | · | 7 | 3 | · | 19%
COc1cc(/C=C/c2ccc3cccc(O)c3n2)cc(Br)c1OC | -14% | 78* | 164* | ? | 2%
CCc1cccc(-n2nnc(-c3nc(-c4ccccc4Cl)no3)c2N)c1 | 4%[46.1 µM] | · | · | · | ·
c1ccc2c(OCCCCN3CCCC3)cccc2c1 | · | -1 | 13 | · | ?
COCC(=O)Nc1ccccc1C(=O)Nc1ccc(OC)cc1 | -2% | 22* | 51* | -26% | -14%
SMILES | Lassa entry inh | Cycloheximide cs | Shiga inhibitor | Marburg entry inh | AMA1 RON2 block
NC(=O)c1c(NC(=O)c2ccccc2)sc2c1CCc1ccccc1-2 | -12% | 21* | 33 | ? | 12%
COc1ccc(-c2ccc(CCC(=O)O)n2-c2ccccc2O)cc1 | -7%[46.1 µM] | 47* | 79* | -11%[46.1 µM] | 10%
N/C(=N\OC(=O)CCCOc1ccccc1)c1cccc([N+](=O)[O-])c1 | 1%[46.1 µM] | -3 | 13 | -6%[46.1 µM] | 8%
COc1ccc(-c2cc(C(=O)Nc3ccc4c(c3)OCO4)no2)cc1 | ? | 7 | 20 | -4%[46.1 µM] | 0%
CC1CCc2c(sc(NC(=O)c3ccc(Cn4cc([N+](=O)[O-])cn4)o3)c2C#N)C1 (stereo unspecified) | 0% | 2 | -17 | 3% | -16%
Fc1ccc(Cn2cccc2C2=NC(c3ccccc3)CO2)cc1 (stereo unspecified) | 13% | 69* | 75* | 26% | ?
Cc1ccc(-c2csc(NC(=S)NC(=O)/C=C/c3ccco3)n2)cc1 | ? | 12 | 33 | ? | 21%
C/C(=N\Nc1ccc(Cl)cc1)c1ccccn1 | 107%[14.3 µM] | 23* | 74* | ? | 24%
COc1ccc(-c2cc(C(F)(F)F)nc(S(=O)(=O)CCCC(=O)Nc3cccnc3Cl)n2)cc1OC | ? | 19* | 13 | ? | -8%
CCOc1cnc(-c2ccc(Cl)cc2)o1 | 18% | 39* | 86* | ? | -2%
COc1ccc(C)cc1S(=O)(=O)N1CCCC(C(=O)NC2CC2)C1 (stereo unspecified) | 5% | 0 | -23 | 6% | 13%
Cc1ccc(CN2CCN(CC(=O)N/N=C/c3ccccc3F)CC2)cc1 | · | 37* | 118* | · | 11%
Cc1cccn2c(=O)c3cc(C(=O)NC(C)c4ccccc4)c(=N)n(CCCn4ccnc4)c3nc12 (stereo unspecified) | ? | 1 | -9 | 4.5µM* | -4%
C=CCc1cccc2cc(-c3nc4ccc(C(=O)O)cc4[nH]3)c(=O)oc12 | 1%[46.1 µM] | · | · | · | ·
CC1CCC(NC(=O)CCS(=O)(=O)c2ccc3c(c2)NC(=O)C(C)S3)CC1 (stereo unspecified) | · | 10 | 21 | · | 11%
O=C(Nc1ccc(F)cc1)Nc1cc(OCC(F)(F)F)cc(OCC(F)(F)F)c1 | 18µM* | 7 | -6 | 8.9µM* | 10%
CCc1ccc(C(=O)CSC2=C(C#N)C(c3ccco3)C(C(C)=O)=C(C)N2)cc1 (stereo unspecified) | · | 30* | 32 | 3% | ·
COc1ccc(NC(=O)c2cc(C(C)C)on2)c(OC)c1 | · | 53* | 114* | · | 0%
COc1ccc(NC(=S)NNc2ccc(C(=O)O)cc2)cc1 | 16%[46.1 µM] | 42* | 38 | ? | 41%
NC(=O)c1cccc2c3c([nH]c12)CCCC3 | 27% | 36* | 87* | 4% | -9%
COC(=O)CCS(=O)(=O)c1nc(-c2ccccc2)cc(C(F)(F)F)n1 | 23µM* | 1 | -17 | ? | -6%
Cc1ccc(C(=O)NCCc2cccc(Cl)c2)cc1[N+](=O)[O-] | 21% | 38* | + | -54% | -3%
Cc1ccc(CSc2nnc(-c3ccccn3)n2N)cc1 | · | 23* | 107* | · | ?
Cc1cc(C(=O)N/N=C/c2ccc(C)s2)n[nH]1 | ? | 29 | 86* | -3%[46.1 µM] | 12%
CC1Sc2ccc(S(=O)(=O)CCC(=O)N3CCN(c4cccc(Cl)c4)CC3)cc2NC1=O (stereo unspecified) | · | -1 | -5 | · | 10%
Nc1nc(=O)n(C2CCC(CO)O2)cc1F (stereo unspecified) | · | · | · | · | 22%
CCN(CC)c1ccc(NC(=O)c2cnn(-c3ccccc3)c2-n2cccc2)c(C)c1 | 5%[46.1 µM] | · | · | ? | ·
CCNC(=O)CC1C(=O)N(c2ccc(F)cc2)C(=O)N1Cc1ccc(OC)c(OC)c1 (stereo unspecified) | 8%[46.1 µM] | · | · | -23%[46.1 µM] | ·
